D1 ag: Allosteric Agonists of the Human D1 Dopamine Receptor: qHTS; D(1A) dopamine receptor (Homo sapiens), P21728; HEK293 T-REx D1 cells, calcium flux, agonist mode; activation, % at 2 µM; 360,000 compounds, 1% hits; AID 504660, 2011; in the data active = activation above about 30%; note: 0% is about no effect
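Tetracycline-induced HEK293 TREx D1 cells, force-coupled to calcium signalling, were dye-loaded with a no-wash calcium kit. Compound was pin-added after a 10 s baseline. Fluorescence was read kinetically at 1 cycle/s for 180 s, with calcium rises flagged as agonism.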
D1 PAM: Potentiators of Human D1 Dopamine Receptor: qHTS. D(1A) dopamine receptor (Homo sapiens), P21728. HEK293 TREx D1 cells, calcium flux, dopamine EC20 potentiation. potentiation, % at 10 µM. 360,000 compounds, 0.036% hits; in the data active = potentiation above about 30%; note: 0% is about no effect
TRHR agonist-1: qHTS for Small Molecule Agonists and Allosteric Enhancers of Human TRH Receptor: Primary Screen for Agonists; Thyrotropin-releasing hormone receptor (Homo sapiens), P34981; TRHR cells, calcium flux fluo-8, FDSS agonist mode; activation, % at 2 µM; 360,000 compounds, 0.18% hits; AID 493084, 2011; in the data active = activation above about 30%; note: 0% is about no effect
Target sequence (P34981 whole entry, looked up): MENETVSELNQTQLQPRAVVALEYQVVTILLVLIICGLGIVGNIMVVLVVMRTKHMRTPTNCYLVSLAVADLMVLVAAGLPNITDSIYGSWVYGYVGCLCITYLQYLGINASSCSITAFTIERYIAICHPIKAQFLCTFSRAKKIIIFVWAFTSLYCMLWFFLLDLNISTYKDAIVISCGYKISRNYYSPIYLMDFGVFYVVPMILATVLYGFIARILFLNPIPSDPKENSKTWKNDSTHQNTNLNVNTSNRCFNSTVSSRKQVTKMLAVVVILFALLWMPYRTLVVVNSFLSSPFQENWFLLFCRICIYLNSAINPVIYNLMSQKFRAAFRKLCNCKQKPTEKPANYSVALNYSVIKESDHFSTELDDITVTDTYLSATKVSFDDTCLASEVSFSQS
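Read-out: compound-evoked intracellular calcium rise in TRHR cells, fluo-8 dye, kinetic FDSS fluorescence at 1 s/cycle following a 10-cycle baseline. Cells cultured overnight before dye loading (30 min–1.5 h, RT).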
TRHR enhancer-1: qHTS for Small Molecule Agonists and Allosteric Enhancers of Human TRH Receptor: Primary Screen for Enhancers. Thyrotropin-releasing hormone receptor (Homo sapiens), P34981. TRHR cells, fluo-8 calcium fluorescence, EC20 TRH enhancement. enhancement, % at 2 µM. 360,000 compounds, 0.66% hits. AID 493056, 2011; in the data active = enhancement above about 30%; note: 0% is about no effect
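Enhancer read-out: after compound pinning and an initial kinetic agonist-mode read, an EC20 of TRH (10 nM final) was injected and fluo-8 calcium signal (Ex 480/Em 530) followed at 1 s/cycle for 100 cycles in TRHR-expressing cells.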
D1 antagonist: Antagonist of Human D 1 Dopamine Receptor: qHTS | D(1A) dopamine receptor (Homo sapiens), P21728 | HEK293 TREx D1 cells, calcium flux, dopamine EC80; active compounds read low | activity change, negative = inhibition, % at 10 µM | 360,000 compounds, 3.2% hits | AID 504652, 2011; in the data active = activity change below about -30%; note: % is set by controls: 0 for no effect and ±100 for the full control effect
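Inducible Hek293 Trex D1 cells (tetracycline, overnight, 30 C). Calcium dye 30–90 min RT. Antagonist mode: EC80 dopamine added after 180 s compound read.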
TRHR enhancer-2: qHTS for Small Molecule Agonists and Allosteric Enhancers of Human TRH Receptor: Confirmation Screen for Enhancers; shares compounds with TRHR enhancer-1; TRH receptor cell assay, enhancer confirmation qHTS; activity change, negative = inhibition, % at 46.1 µM; 970 tested, under 10 active; AID 493076, 2011;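 note: compound effect scored on response to added TRH at EC20 of 10 nM; 0% is about no effect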
TRHR agonist-2: qHTS for Small Molecule Agonists and Allosteric Enhancers of Human TRH Receptor: Confirmation Screen for Agonists. shares compounds with TRHR enhancer-1. TRHR-expressing cells, agonist activation read-out. Potency, µM (highest dose often 46.1 µM), for the others: at the top dose activation, hits mostly activators. 970 compounds, 8% hits. AID 493078, 2011; note: potency is the fitted concentration of half-maximal effect; 0% is about no effect; nearly all actives have a fitted effect of over 75% in size
An asterisk follows results filed as active; ? = inconclusive; nt = no result shown. A selection: hits, their analogues and other compounds. The true share with any hit is near 4.6%. Unless noted, calls come from the whole dose curve; as a rule, active = well fitted curve in the direction sought with a large enough effect; inconclusive = small, poorly fitted or top-dose-only effect, or another doubt; inactive = no such curve, though single readings can be large; an effect the other way counts as inactive or inconclusive.

SMILES	D1 ag	D1 PAM	TRHR agonist-1	TRHR enhancer-1	D1 antagonist	TRHR enhancer-2	TRHR agonist-2
NC(=O)COC(=O)c1c2c(nc3ccccc13)CCCCC2	1	-3	0	49*	-17	0	6%
CCc1noc(C)c1C(=O)Nc1nc2c(C)cccc2s1	3	-1	0	56*	-19	-2	-1%
COc1cccc(-c2cc(C(=O)Nc3ccc(OC)c(OC)c3)no2)c1	3	4	27	2	8	1	2%
COc1ccccc1NC(=O)NC1CCCc2ccccc21 (stereo unspecified)	2	-4	0	0	-5	nt	nt
O=C(CCCn1c(=S)[nH]c2cc3c(cc2c1=O)OCO3)NCc1ccccc1Cl	1	1	-2	46*	6	-4	0%
COC(=O)c1cc(S(=O)(=O)N2CCCC(C)C2)cn1C (stereo unspecified)	2	-1	0	-2	-8	nt	nt
Cc1ccc(C(=O)c2ccccc2C(=O)O)s1	1	-3	0	-6	16	nt	nt
C=CCn1cc(C(=O)N2CCN(C)CC2)c(=O)c2cc(S(=O)(=O)N(CC)CC)ccc21	3	-6	1	53*	-14	-4	-1%
COc1cnc(-c2ccccc2)nc1Oc1cccc(C)c1	5	0	0	59*	3	-6	3%
Nn1c(SCC(=O)Nc2ccc(S(N)(=O)=O)cc2)nnc1-c1ccco1	5	1	0	2	18	nt	nt
CCOC(=O)c1c(Nc2ccc(C)c(C)c2)nnc(-c2ccccc2)c1-c1ccccc1	2	-1	0	-6	10	nt	nt
CC(NS(C)(=O)=O)C(c1cccs1)N1CCN(c2ccccc2)CC1 (stereo unspecified)	1	4	1	59*	23	-3	2%
COc1ccc(NC(=O)Cn2nnc(-c3ccccc3NS(=O)(=O)c3ccc(OC)cc3)n2)cc1	0	-2	0	41*	8	5	0%
O=C(Nc1cccc(C(F)(F)F)c1)C1CCN(S(=O)(=O)c2cccs2)CC1	21	-1	1	-20	-28	nt	nt
COc1cc(NC(=O)NCC2CCN(Cc3ccccc3Cl)CC2)cc(OC)c1OC	1	-12	1	3	-6	nt	nt
CN(C)C(=O)c1ccccc1NC(=O)Cc1cccc2ccccc12	5	3	0	0	31	nt	nt
CCOc1ccc(Nc2ccc(N3C(=O)CCC3=O)cc2[N+](=O)[O-])cc1	0	1	0	48*	6	-10	5%
O=S(=O)(NCC1(N2CCOCC2)CCCCC1)c1ccc(Cl)cc1C(F)(F)F	2	-4	46*	7	1	4	?
Cc1ccc(Cl)cc1N1CCN(S(=O)(=O)N2CCCCC2)CC1	10	-1	0	43*	12	0	1%
Cc1ccccc1NC(=S)N(Cc1cccnc1)Cc1ccccc1Cl	2	-6	-1	47*	11	?	6%
CC(C)OCCCNC(=O)c1ccc2c(c1)NC(=O)c1ccccc1S2	3	-3	0	-3	1	nt	nt
CN1CCN(S(=O)(=O)c2ccc(NS(=O)(=O)c3ccccc3)cc2)CC1	4	-3	0	0	12	nt	nt
C=CCn1c(C)cc(-c2csc(NC(=O)C3=COCCO3)n2)c1C	2	-8	0	59*	19	-9	0%
Cc1c(C(=O)Nc2ccccc2F)sc2ncn(CC(=O)N3CCOCC3)c(=O)c12	2	-3	1	-2	10	nt	nt
O=C(Nc1nnc(-c2ccccc2SCc2ccccc2)s1)Nc1ccccc1F	4	-1	0	-3	0	nt	nt
SMILES	D1 ag	D1 PAM	TRHR agonist-1	TRHR enhancer-1	D1 antagonist	TRHR enhancer-2	TRHR agonist-2
C=CCn1c(=O)c2ccccc2n2c(SC(C)C(N)=O)nnc12 (stereo unspecified)	2	-6	-1	45*	-6	-1	-1%
CC1(C)CC(=O)C(C=NCCCN2CCCC2=O)=C(O)C1	2	-6	0	-1	-13	nt	nt
O=C(Cc1ccccc1)N1CCNCC1	6	0	0	55*	-7	-6	1%
CCC(=O)N1CCN(c2ccc(NC(=O)c3ccc([N+](=O)[O-])o3)cc2)CC1	1	-4	0	5	4	nt	nt
O=C(CSc1nnc(Cc2ccccc2)n1Cc1ccccc1)NCc1ccco1	2	4	0	-1	-6	nt	nt
COc1cc(CN2CCNC(=O)C2CC(=O)NC2CCCC2)cc(OC)c1 (stereo unspecified)	-1	-2	1	58*	0	-7	0%
COc1ccccc1CNC(=O)COC(=O)Cc1cccs1	2	0	-1	43*	8	-6	1%
O=C(Nc1nccs1)c1cccc(N2C(=O)c3cccc4c([N+](=O)[O-])ccc(c34)C2=O)c1	2	-4	9	12	-19	nt	nt
COc1ccc(OC)c(NC(=O)C(CC(=O)O)NCc2ccco2)c1 (stereo unspecified)	1	-3	0	-3	-15	nt	nt
CCC1CCCCN1CCCNC(=O)c1cn(CC)c2ccc(S(=O)(=O)N3CCc4ccccc4C3)cc2c1=O (stereo unspecified)	0	-1	0	51*	-8	1	5%
Cc1cccc(C(=O)N/N=C/c2cc(Br)c(Br)o2)c1	4	-3	-1	54*	-59*	-13	-1%
COc1ccc(NC(=O)c2ccc3c(=O)n4c(nc3c2)CCCCC4)cc1	0	-2	0	76*	-4	-4	-1%
COc1ccc(Nc2ncnc3c2nc2n3CCCC2)cc1Cl	-1	-1	0	2	-11	nt	nt
CCOC(=O)c1ccc(NC(=O)Nc2cccc(C)n2)cc1	2	-2	2	-2	7	nt	nt
CCOC(=O)c1ccc(N=c2ssnc2Cl)cc1	6	4	-1	2	6	nt	nt
O=C1NC(Cc2c[nH]c3ccccc23)C(=O)N1Cc1cccc2ccccc12 (stereo unspecified)	1	-1	0	56*	4	-4	1%

High-throughput results deposited in PubChem BioAssay by National Center for Advancing Translational Sciences (NCATS).
